Results on 18 molecules are retold here after PubChem BioAssay AID1053125 (Broad Institute, 2014).

Entries with a potency or affinity are not part of this list. Calls of active or inactive are those of the source.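 The calls were made as follows: active = viability loss whose fitted half-maximal concentration is at most twice the top valid tested dose; inconclusive = flat curve with 30 to 70% loss, or poor fit; inactive = the rest.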

This experiment in a line: HepG2 cell cytotoxicity, dose response, cytotoxicity control, ATP luminescence, cherry-pick, set 6 (AID 1053125).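 Also: negative values mean loss of viability signal.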 The settings on record: HepG2 viability, ATP luminescence (CellTiter-Glo), 72 h; series mostly up to 26 µM; activity change, negative = cytotoxicity: at the top concentration. (In general: Cellular ATP, detected with luciferase, serves as a proxy for viable cell number.)
With `CN1CCc2c(sc(NC(=O)Cc3ccccc3)c2C#N)C1`, the “activity change, negative = cytotoxicity” value is -7.87% (inactive).

Consider `O=c1c2ccccc2n(CC(O)CN2CCCCC2)c2ccccc12` (stereo not drawn), for which the “activity change, negative = cytotoxicity” value is 0.985% (inactive).

Consider `N=c1c(C(=O)NCC2CCCO2)cc2c(=O)n3ccccc3nc2n1Cc1ccc(Cl)cc1` (stereo not drawn), for which the “activity change, negative = cytotoxicity” value is -14.8% (inactive).

`CNC(=O)c1ccc(NC(=O)c2cccc(C(F)(F)F)c2)cc1`: the “activity change, negative = cytotoxicity” value was 18.7% (inactive).

Take `CCC(=O)NCCCNc1nc2c(C)cccc2cc1C#N`: the “activity change, negative = cytotoxicity” value was -13.7% (inactive).

Take `CC1CCN(S(=O)(=O)N2CCC(C(=O)NC3CCCC3)CC2)CC1`: the “activity change, negative = cytotoxicity” value was -3.91% (inactive).

For the molecule `Cc1cccn2c(=O)c3cc(C(N)=S)c(=N)n(CCCOC(C)C)c3nc12`, the “activity change, negative = cytotoxicity” value is -6.1% (inactive).

As for `O=C(O)c1cccc(NC(=O)c2cn(-c3ccccc3)nc2-c2cccc(Br)c2)c1`, the “activity change, negative = cytotoxicity” value was -7.45% (inactive).

As for `O=c1oc2cc(O)ccc2cc1S(=O)(=O)c1ccccc1`, the “activity change, negative = cytotoxicity” value is -3.94% (inactive).

For `COc1ccccc1/C=N/Nc1nc(C)cc(=O)[nH]1`, the “activity change, negative = cytotoxicity” value is -7.23% (inactive).

On to `CCOC(=O)c1cc(-c2ccccc2)sc1NC(=O)CSc1nnc(N)s1`, for which the “activity change, negative = cytotoxicity” value was 11.4% (inactive).

Consider `N#Cc1c2ccc(OCC(N)=O)cc2n2ccccc12`, for which the “activity change, negative = cytotoxicity” value is -3.56% (inactive).

In the case of `O=C(Cc1csc(-c2ccccc2)n1)NCc1ccccc1F`, the “activity change, negative = cytotoxicity” value is 1.41% (inactive).

Consider `COc1c(Cl)cc(-c2noc(C)c2C(=O)NCc2ccc3c(c2)OCO3)cc1Cl`, for which the “activity change, negative = cytotoxicity” value is -5.56% (inactive).

As to `COc1cc(C(c2c(C(=O)O)[nH]c3ccccc23)c2c(C(=O)O)[nH]c3ccccc23)ccc1OCc1ccccc1`, the “activity change, negative = cytotoxicity” value was -14.1% (inactive).

Take `CCN(c1ccccc1)S(=O)(=O)c1ccc(OC)c(NC(=O)CN(C)C)c1`: the “activity change, negative = cytotoxicity” value is -14.4% (inactive).

In the case of `CC(=O)c1sc(N/N=C\c2ccc(N(C)C)cc2)nc1C`, the “activity change, negative = cytotoxicity” value is -8.39% (inactive).

With `O=C(Nc1ccc(-c2ccco2)cc1)C1CCCN(Cc2ccco2)C1` (stereo not drawn), the “activity change, negative = cytotoxicity” value was -14.2% (inactive).
